{"source": "the supplement of paper PMC8728848", "assay_in_all_cases": "glycan array binding signal (z-score within array); higher = stronger binding", "details_in_all_cases": "glycan notation: IUPAC condensed, linker removed; mutation: R349A", "key": {"[1]": {"molecular_target": "Fuc(a1-2)Gal(b1-4)GlcNAc", "outline": "(§1)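 Glycan array binding is given as a within-array Z-score, which can be read as non-binding when negative. The arrays, 3228 of them, came from the Consortium for Functional Glycomics database and were retained only where the protein sequence was available. Z-scores were averaged across arrays of the same protein sequence at different concentrations or buffers and across linkers.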"}, "[2]": {"molecular_target": "Fuc(a1-2)Gal(b1-4)GlcNAc(b1-3)Gal(b1-4)GlcNAc", "outline": "as §1"}, "[3]": {"molecular_target": "Fuc(a1-2)[GalNAc(b1-3)]Gal", "outline": "as §1"}, "[4]": {"molecular_target": "Fuc(a1-3)[Gal(b1-4)]GlcNAc(b1-3)Gal(b1-3)[Fuc(a1-4)]GlcNAc", "outline": "as §1"}, "[5]": {"molecular_target": "Gal(b1-3)GalNAc", "outline": "as §1"}, "[6]": {"molecular_target": "Gal(b1-3)GalNAc(b1-4)[Neu5Ac(a2-3)]Gal(b1-4)Glc", "outline": "as §1"}, "[7]": {"molecular_target": "Gal(b1-3)[Fuc(a1-4)]GlcNAc(b1-3)Gal(b1-4)GlcNAc", "outline": "as §1"}, "[8]": {"molecular_target": "Gal(b1-4)GlcNAc(b1-3)[GlcNAc(b1-6)]Gal(b1-4)GlcNAc", "outline": "as §1"}, "[9]": {"molecular_target": "Gal3S(b1-4)Glc", "outline": "as §1"}, "[10]": {"molecular_target": "Gal3S6S(b1-4)GlcNAc", "outline": "as §1"}, "[11]": {"molecular_target": "Gal3S6S(b1-4)GlcNAc6S", "outline": "as §1"}, "[12]": {"molecular_target": "Gal6S(b1-4)Glc6S", "outline": "as §1"}, "[13]": {"molecular_target": "GlcNAc(b1-2)Man(a1-3)[GlcNAc(b1-2)Man(a1-6)]Man(b1-4)GlcNAc(b1-4)GlcNAc", "outline": "as §1"}, "[14]": {"molecular_target": "GlcNAc(b1-3)Gal", "outline": "as §1"}, "[15]": {"molecular_target": "GlcNAc(b1-4)GlcNAc(b1-4)GlcNAc", "outline": "as §1"}, "[16]": {"molecular_target": "GlcNAc(b1-4)GlcNAc(b1-4)GlcNAc(b1-4)GlcNAc(b1-4)GlcNAc", "outline": "as §1"}, "[17]": {"molecular_target": "GlcNAc(b1-4)[GlcNAc(b1-6)]GalNAc", "outline": "as §1"}, "[18]": {"molecular_target": "Man(a1-2)Man(a1-2)Man(a1-6)[Man(a1-3)]Man", "outline": "as §1"}, "[19]": {"molecular_target": "Man(a1-2)Man(a1-3)Man", "outline": "as §1"}, "[20]": {"molecular_target": "Man(a1-2)Man(a1-3)[Man(a1-2)Man(a1-6)]Man(a1-6)[Man(a1-2)Man(a1-2)Man(a1-3)]Man", "outline": "as §1"}, "[21]": {"molecular_target": "Man(a1-3)[Man(a1-6)]Man(a1-6)[Man(a1-2)Man(a1-3)]Man(b1-4)GlcNAc(b1-4)GlcNAc", "outline": "as §1"}, "[22]": {"molecular_target": "Neu5Ac(a2-3)Gal(b1-4)GlcNAc(b1-2)Man(a1-3)[GlcNAc(b1-2)Man(b1-4)GlcNAc(b1-2)Man(a1-6)]Man(b1-4)GlcNAc(b1-4)GlcNAc", "outline": "as §1"}, "[23]": {"molecular_target": "Neu5Ac(a2-3)Gal(b1-4)[Fuc(a1-3)]GlcNAc(b1-3)Gal(b1-4)[Fuc(a1-3)]GlcNAc(b1-3)Gal(b1-4)[Fuc(a1-3)]GlcNAc", "outline": "as §1"}, "[24]": {"molecular_target": "Neu5Ac(a2-6)GalNAc", "outline": "as §1"}, "[25]": {"molecular_target": "Neu5Ac(a2-8)Neu5Ac(a2-8)Neu5Ac(a2-3)[GalNAc(b1-4)]Gal(b1-4)Glc", "outline": "as §1"}}, "note": "This excerpt belongs to a sample that is enriched for the strongest signals."}
{"binder": "Surfactant Protein D (Human); Neck + Carbohydrate Recognition Domain (NCRD) (Homo sapiens) (protein) MLLFLLSALVLLTQPLGYLEAEMKTYSHRTMPSACTLVMCSSVESGLPGRDRDGREGPRGEKGDPGLPGAAGQAGMPGQAGPVGPKGDNGSVGEPGPKGDTGPSGPPGPPGVPGPAGREGALGKQGNIGPQGKPGPKGEAGPKGEVGAPGMQGSAGARGLAGPKGERGVPGERGVPGNTGAAGSAGAMGPQGSPGARGPPGLKGDKGIPGDKGAKGESGLPDVASLRQQVEALQGQVQHLQAAFSQYKKVELFPNGQSVGEKIFKTAQFVKPFTEAQLLCTQAGGQLASPRSAAENAALQQLVVAKNEAAFLSMTDSKTEGKFTYPTGESLVYSNWAPGEPNDDGGSEDCVEIFTNGKWNDRACGEKALVVCEF", "values": [{"measurement": "glycan array binding signal (z-score)", "setting": "[1]", "value": -0.584}, {"measurement": "glycan array binding signal (z-score)", "setting": "[2]", "value": -0.301}, {"measurement": "glycan array binding signal (z-score)", "setting": "[3]", "value": -0.782}, {"measurement": "glycan array binding signal (z-score)", "setting": "[4]", "value": -0.667}, {"measurement": "glycan array binding signal (z-score)", "setting": "[5]", "value": -0.459}, {"measurement": "glycan array binding signal (z-score)", "setting": "[6]", "value": 0.216}, {"measurement": "glycan array binding signal (z-score)", "setting": "[7]", "value": 0.257}, {"measurement": "glycan array binding signal (z-score)", "setting": "[8]", "value": -0.419}, {"measurement": "glycan array binding signal (z-score)", "setting": "[9]", "value": 0.892}, {"measurement": "glycan array binding signal (z-score)", "setting": "[10]", "value": 2.25}, {"measurement": "glycan array binding signal (z-score)", "setting": "[11]", "value": 3.32}, {"measurement": "glycan array binding signal (z-score)", "setting": "[12]", "value": 3.96}, {"measurement": "glycan array binding signal (z-score)", "setting": "[13]", "value": -0.653}, {"measurement": "glycan array binding signal (z-score)", "setting": "[14]", "value": -0.71}, {"measurement": "glycan array binding signal (z-score)", "setting": "[15]", "value": 3.19}, {"measurement": "glycan array binding signal (z-score)", "setting": "[16]", "value": 0.258}, {"measurement": "glycan array binding signal (z-score)", "setting": "[17]", "value": -0.577}, {"measurement": "glycan array binding signal (z-score)", "setting": "[18]", "value": -0.532}, {"measurement": "glycan array binding signal (z-score)", "setting": "[19]", "value": 0.578}, {"measurement": "glycan array binding signal (z-score)", "setting": "[20]", "value": 4.48}, {"measurement": "glycan array binding signal (z-score)", "setting": "[21]", "value": 7.39}, {"measurement": "glycan array binding signal (z-score)", "setting": "[22]", "value": 0.008}, {"measurement": "glycan array binding signal (z-score)", "setting": "[23]", "value": -0.593}, {"measurement": "glycan array binding signal (z-score)", "setting": "[24]", "value": 0.373}, {"measurement": "glycan array binding signal (z-score)", "setting": "[25]", "value": -0.579}]}
